From PubChem BioAssay (EPA / NIEHS)
Where “and” joins values, the source holds several entries; their conditions need not be identical. Equal values may be shown once. Some compounds were tested as several samples or in several runs, with calls that do not always agree. Calls of active or inactive are those of the source. The calls were made as follows: active = hit-call score of the fitted dose curve at least 0.9, where 1 is the maximum; inactive = score below 0.9.

How the values were obtained:
[1] = read-out: Thrombomodulin, THBD (gene 7056); experiment: BSK_CASM3C_Thrombomodulin: BioMAP Diversity Plus: CASM3C Assay for Thrombomodulin Biomarker Activity (AID 2283051); settings: primary human coronary artery smooth muscle cells; actives raise or lower the signal;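 also: thrombomodulin protein level measured by ELISA 24 h after dosing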
[2] = read-out: Tissue Factor, F3 (gene 2152); experiment: BSK_CASM3C_TissueFactor: BioMAP Diversity Plus: CASM3C Assay for Tissue Factor Biomarker Activity (AID 2283052); settings: primary human coronary artery smooth muscle cells; actives raise or lower the signal;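 also: cell surface tissue factor protein level read by ELISA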
[3] = read-out: Interferon-gamma inducible Protein 10 (IP10), CXCL10 (gene 3627); experiment: BSK_hDFCGF_IP10: BioMAP Diversity Plus: hDFCGF Assay for Interferon-gamma inducible Protein 10 (IP10) Biomarker Activity (AID 2283053); settings: primary human foreskin fibroblasts; actives raise or lower the signal
Outline: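 ELISA quantification of IP-10 after a 24 h chemical exposure of human dermal foreskin fibroblast primary cultures. Both increases and decreases versus DMSO fitted.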

[4] = read-out: Urokinase-type plasminogen activator receptor (uPAR), PLAUR (gene 5329); experiment: BSK_CASM3C_uPAR: BioMAP Diversity Plus: CASM3C Assay for Urokinase-type plasminogen activator receptor (uPAR) Biomarker Activity (AID 2283054); settings: primary human coronary artery smooth muscle cells; actives raise or lower the signal;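 also: cell-surface uPAR protein level quantified by ELISA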
[5] = read-out: Vascular cell adhesion molecule 1 (VCAM1), VCAM1 (gene 7412); experiment: BSK_CASM3C_VCAM1: BioMAP Diversity Plus: CASM3C Assay for Vascular cell adhesion molecule 1 (VCAM1) Biomarker Activity (AID 2283055); settings: primary human coronary artery smooth muscle cells; actives raise or lower the signal;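 also: VCAM-1 protein level quantified by ELISA on the cells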
[6] = read-out: Collagen III, COL3A1 (gene 1281); experiment: BSK_hDFCGF_CollagenIII: BioMAP Diversity Plus: hDFCGF Assay for Collagen III Biomarker Activity (AID 2283056); settings: primary human foreskin fibroblasts; actives raise or lower the signal
Outline: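 Human foreskin primary fibroblasts were exposed to test chemicals for 24 h, after which collagen III was quantified by ELISA. Activity was fitted bidirectionally against DMSO as negative control and baseline.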

[7] = read-out: Epidermal growth factor receptor (EGFR), EGFR (gene 1956); experiment: BSK_hDFCGF_EGFR: BioMAP Diversity Plus: hDFCGF Assay for Epidermal growth factor receptor (EGFR) Biomarker Activity (AID 2283057); settings: primary human foreskin fibroblasts; actives raise or lower the signal
Outline: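 EGFR levels by ELISA in human dermal fibroblast cultures, 24 h post-treatment, fitted bidirectionally versus DMSO. Parallel wells stained with sulforhodamine B to detect overt cytotoxicity.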

[8] = BSK_hDFCGF_Proliferation: Cell Proliferation Assessment in the BioMAP Diversity Plus: hDFCGF Assay (AID 2283059); settings: primary human foreskin fibroblasts;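 also: curves fitted for both rise and fall of signal versus DMSO baseline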
Outline: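 Steps: dose primary human dermal fibroblasts (foreskin); […] fix in 10% TCA; stain with 0.1% SRB; read 560 nm; fit gain or loss of signal against DMSO.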

[9] = read-out: Macrophage colony-stimulating factor (MCSF), CSF1 (gene 1435); experiment: BSK_hDFCGF_MCSF: BioMAP Diversity Plus: hDFCGF Assay for Macrophage colony-stimulating factor (MCSF) Biomarker Activity (AID 2283060); settings: primary human foreskin fibroblasts; actives raise or lower the signal
Outline: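 Human foreskin primary fibroblasts were treated with test chemical for 24 h, and M-CSF was then measured by ELISA. Data were fitted bidirectionally against DMSO as the negative control and activity baseline.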

[10] = BSK_hDFCGF_SRB: Viability Assessment in the BioMAP Diversity Plus: hDFCGF Assay (AID 2283061); settings: primary human foreskin fibroblasts;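 also: cells exposed to compound for 24 h before the read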
Outline: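 Human foreskin primary fibroblasts were treated with compound and assessed 24 h after dosing. Total protein was measured by sulforhodamine B staining (0.1% SRB after 10% TCA fixation, 560 nm read) as a cytotoxicity marker, with bidirectional fitting against DMSO baseline.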

[11] = read-out: TIMP metallopeptidase inhibitor 1 (TIMP1), TIMP1 (gene 7076); experiment: BSK_hDFCGF_TIMP1: BioMAP Diversity Plus: hDFCGF Assay for TIMP metallopeptidase inhibitor 1 (TIMP1) Biomarker Activity (AID 2283062); settings: primary human foreskin fibroblasts; actives raise or lower the signal
Outline: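 Primary human foreskin fibroblasts in the hDFCGF system were dosed with compound for 24 h, then TIMP-1 was measured by ELISA. Activity was fitted bidirectionally relative to DMSO control; parallel SRB staining assessed cytotoxicity.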

[12] = read-out: Monokine induced gamma interferon (MIG), CXCL9 (gene 4283); experiment: BSK_hDFCGF_MIG: BioMAP Diversity Plus: hDFCGF Assay for Monokine induced gamma interferon (MIG) Biomarker Activity (AID 2283063); settings: primary human foreskin fibroblasts; actives raise or lower the signal
Outline: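 ELISA read-out of MIG from primary human dermal fibroblasts 24 h post-dosing. Gain or loss of signal fitted bidirectionally, DMSO as baseline.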

[13] = read-out: Matrix Metallopeptidase 1 (MMP1), MMP1 (gene 4312); experiment: BSK_hDFCGF_MMP1: BioMAP Diversity Plus: hDFCGF Assay for Matrix Metallopeptidase 1 (MMP1) Biomarker Activity (AID 2283064); settings: primary human foreskin fibroblasts; actives raise or lower the signal
Outline: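 MMP1 levels quantified by ELISA 24 h after dosing human dermal fibroblast cultures, with parallel SRB total-protein staining for overt cytotoxicity. Data fitted in both directions against DMSO baseline.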

[14] = read-out: Plasminogen activator inhibitor-1 (PAI1), SERPINE1 (gene 5054); experiment: BSK_hDFCGF_PAI1: BioMAP Diversity Plus: hDFCGF Assay for Plasminogen activator inhibitor-1 (PAI1) Biomarker Activity (AID 2283066); settings: primary human foreskin fibroblasts; actives raise or lower the signal
Outline: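 PAI-1 levels in human dermal foreskin fibroblasts were quantified by ELISA 24 h after dosing, with gain or loss analysed against DMSO. Overt cytotoxicity was checked by sulforhodamine B total-protein staining in parallel cultures.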

[15] = read-out: Intercellular Adhesion Molecule 1 (ICAM1), ICAM1 (gene 3383); experiment: BSK_KF3CT_ICAM1: BioMAP Diversity Plus: KF3CT Assay for Intercellular Adhesion Molecule 1 (ICAM1) Biomarker Activity (AID 2283067); settings: primary human keratinocytes with fibroblasts; actives raise or lower the signal
Outline: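 Human keratinocyte plus foreskin fibroblast primary co-culture was exposed to chemical for 24 h. ICAM-1 was then quantified by ELISA, and the data were fit bidirectionally against DMSO as the negative control and baseline.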

[16] = read-out: Interferon-gamma inducible Protein 10 (IP10), CXCL10 (gene 3627); experiment: BSK_KF3CT_IP10: BioMAP Diversity Plus: KF3CT Assay for Interferon-gamma inducible Protein 10 (IP10) Biomarker Activity (AID 2283068); settings: primary human keratinocytes with fibroblasts; actives raise or lower the signal
Outline: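 KF3CT co-culture (keratinocytes + foreskin fibroblasts), 24 h compound, IP-10 by ELISA; bidirectional fit vs DMSO baseline.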

[17] = BSK_KF3CT_SRB: Viability Assessment in the BioMAP Diversity Plus: KF3CT Assay (AID 2283069); settings: primary human keratinocytes with fibroblasts
Outline: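 Cytotoxicity was gauged by SRB staining (0.1% SRB, 10% TCA fixation, 560 nm) of parallel cultures at 24 h. The cells were primary human skin keratinocytes co-cultured with fibroblasts, and activity was fitted in both directions against DMSO.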

[18] = read-out: Interleukin-1 alpha (IL1a), IL1A (gene 3552); experiment: BSK_KF3CT_IL1a: BioMAP Diversity Plus: KF3CT Assay for Interleukin-1 alpha (IL1a) Biomarker Activity (AID 2283070); settings: primary human keratinocytes with fibroblasts; actives raise or lower the signal
Outline: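 IL-1a was detected by ELISA 24 h after chemical treatment of a co-culture of human skin keratinocytes and foreskin fibroblasts. Gain or loss of signal was fitted against the DMSO baseline.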

[19] = read-out: Interleukin-8 (IL8), CXCL8 (gene 3576); experiment: BSK_hDFCGF_IL8: BioMAP Diversity Plus: hDFCGF Assay for Interleukin-8 (IL8) Biomarker Activity (AID 2283058); settings: primary human foreskin fibroblasts; actives raise or lower the signal
Outline: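 hDFCGF human dermal fibroblasts; 24 h chemical exposure; IL-8 by ELISA; bidirectional curve fit vs DMSO baseline; gain or loss of signal scored.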

[20] = read-out: Vascular cell adhesion molecule 1 (VCAM1), VCAM1 (gene 7412); experiment: BSK_hDFCGF_VCAM1: BioMAP Diversity Plus: hDFCGF Assay for Vascular cell adhesion molecule 1 (VCAM1) Biomarker Activity (AID 2283065); settings: primary human foreskin fibroblasts; actives raise or lower the signal
Outline: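 Primary human foreskin fibroblasts (hDFCGF system) were dosed with chemical and VCAM-1 was measured by ELISA 24 h later. Bidirectional curve fitting used DMSO as negative control and activity baseline.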

Measured: AC50

CSCCC=O
not listed: [19] | [20]
inactive: all other assays above

O=C(Nc1ccc2c(O)c(N=Nc3ccc(N=Nc4ccc(S(=O)(=O)O)cc4)cc3)c(S(=O)(=O)O)cc2c1)c1ccccc1
active: [3] 25.5 µM and 36.2 µM | [9] 30.8 µM and 29.3 µM | [10] 35.3 µM | [12] 23.6 µM
inactive: [1] | [2] | [4] | [5] | [6] | [7] | [8] | [11] | [12] | [14] | [15] | [16] | [17] | [18]

Clc1cc(Cl)c(-c2c(Cl)c(Cl)cc(Cl)c2Cl)cc1Cl
inactive: [1] | [2] | [4] | [5] | [7] | [12] | [15]
active: [3] 16 µM | [6] 4.19 µM | [19] 15.8 µM | [8] 3.7 µM | [9] 8.48 µM | [10] 14.7 µM | [11] 10 µM | [14] 2.94 µM | [16] 15.5 µM | [17] 13.7 µM | [18] 2.95 µM

CCCCCCC(CO)CCCC (stereo unspecified)
active: [3] 30.6 µM and 32.5 µM | [5] 2.22 µM | [6] 29.6 µM and 31.9 µM | [8] 35.1 µM and 31.4 µM | [9] 33.8 µM and 30.2 µM | [10] 30.8 µM and 31.4 µM | [11] 30.9 µM and 35.9 µM | [12] 34 µM and 30.5 µM | [14] 29.9 µM and 36.3 µM | [15] 32.9 µM and 37.4 µM | [16] 38.1 µM and 36.7 µM | [17] 35.6 µM and 36.1 µM | [18] 33.4 µM and 30.3 µM
inactive: [1] | [2] | [4] | [5] | [7]

C[C@@H]1CCN(C(=O)[C@H](CCCN=C(N)N)NS(=O)(=O)c2cccc3c2NC[C@H](C)C3)[C@@H](C(=O)O)C1
not listed: [13]
inactive: all other assays above
